# Key:
# [1] = molecular target: Insulin-like growth factor 1 receptor (Homo sapiens) (UniProt P08069); conditions: at 10 µM
# [2] = molecular target: T1, Protein kinase C zeta type (Homo sapiens) (UniProt Q05513); conditions: at 10 µM
# T1 sequence (whole entry): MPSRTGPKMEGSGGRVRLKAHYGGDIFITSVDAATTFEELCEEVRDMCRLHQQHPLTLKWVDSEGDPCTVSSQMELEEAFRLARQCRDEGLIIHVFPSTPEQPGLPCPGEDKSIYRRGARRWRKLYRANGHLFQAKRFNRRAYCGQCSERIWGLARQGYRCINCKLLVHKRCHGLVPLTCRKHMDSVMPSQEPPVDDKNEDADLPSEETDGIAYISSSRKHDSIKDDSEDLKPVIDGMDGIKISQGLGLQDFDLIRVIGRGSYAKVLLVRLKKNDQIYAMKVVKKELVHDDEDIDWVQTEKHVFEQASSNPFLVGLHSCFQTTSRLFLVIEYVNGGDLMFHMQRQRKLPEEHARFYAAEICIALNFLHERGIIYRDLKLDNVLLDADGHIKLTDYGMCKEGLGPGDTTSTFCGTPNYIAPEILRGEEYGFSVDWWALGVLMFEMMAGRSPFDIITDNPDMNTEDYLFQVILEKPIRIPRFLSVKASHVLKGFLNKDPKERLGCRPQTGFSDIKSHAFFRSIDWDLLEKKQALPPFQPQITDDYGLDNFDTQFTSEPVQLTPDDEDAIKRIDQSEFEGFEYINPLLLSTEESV
# [3] = molecular target: Protein kinase C eta type (Homo sapiens) (UniProt P24723); conditions: at 1 µM
# [4] = molecular target: Protein kinase C eta type (Homo sapiens) (UniProt P24723); conditions: at 10 µM
# [5] = molecular target: Protein kinase C theta type (Homo sapiens) (UniProt Q04759); conditions: at 1 µM
# [6] = molecular target: Protein kinase C theta type (Homo sapiens) (UniProt Q04759); conditions: at 10 µM
# [7] = molecular target: T2, Protein kinase C iota type (Homo sapiens) (UniProt P41743); conditions: at 1 µM
# T2 sequence (whole entry): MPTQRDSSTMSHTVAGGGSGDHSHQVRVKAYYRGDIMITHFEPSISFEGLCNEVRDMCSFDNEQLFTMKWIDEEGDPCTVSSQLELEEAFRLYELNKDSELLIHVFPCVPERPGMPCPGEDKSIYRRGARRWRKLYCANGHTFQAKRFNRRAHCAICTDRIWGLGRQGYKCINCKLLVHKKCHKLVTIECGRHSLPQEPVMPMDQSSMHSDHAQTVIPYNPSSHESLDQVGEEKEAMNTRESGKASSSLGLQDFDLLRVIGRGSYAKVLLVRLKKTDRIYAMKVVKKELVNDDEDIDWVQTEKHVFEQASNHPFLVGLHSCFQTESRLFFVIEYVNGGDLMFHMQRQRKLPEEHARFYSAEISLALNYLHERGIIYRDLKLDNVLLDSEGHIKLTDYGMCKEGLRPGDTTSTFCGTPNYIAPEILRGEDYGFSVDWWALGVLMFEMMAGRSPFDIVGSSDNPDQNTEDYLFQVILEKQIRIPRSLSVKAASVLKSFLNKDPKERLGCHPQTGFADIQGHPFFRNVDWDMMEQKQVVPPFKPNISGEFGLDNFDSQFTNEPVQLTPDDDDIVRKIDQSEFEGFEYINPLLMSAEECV
# [8] = molecular target: T2, Protein kinase C iota type (Homo sapiens); conditions: at 10 µM
# [9] = molecular target: T3, Serine/threonine-protein kinase D1 (Homo sapiens) (UniProt Q15139); conditions: at 1 µM
# T3 sequence (whole entry): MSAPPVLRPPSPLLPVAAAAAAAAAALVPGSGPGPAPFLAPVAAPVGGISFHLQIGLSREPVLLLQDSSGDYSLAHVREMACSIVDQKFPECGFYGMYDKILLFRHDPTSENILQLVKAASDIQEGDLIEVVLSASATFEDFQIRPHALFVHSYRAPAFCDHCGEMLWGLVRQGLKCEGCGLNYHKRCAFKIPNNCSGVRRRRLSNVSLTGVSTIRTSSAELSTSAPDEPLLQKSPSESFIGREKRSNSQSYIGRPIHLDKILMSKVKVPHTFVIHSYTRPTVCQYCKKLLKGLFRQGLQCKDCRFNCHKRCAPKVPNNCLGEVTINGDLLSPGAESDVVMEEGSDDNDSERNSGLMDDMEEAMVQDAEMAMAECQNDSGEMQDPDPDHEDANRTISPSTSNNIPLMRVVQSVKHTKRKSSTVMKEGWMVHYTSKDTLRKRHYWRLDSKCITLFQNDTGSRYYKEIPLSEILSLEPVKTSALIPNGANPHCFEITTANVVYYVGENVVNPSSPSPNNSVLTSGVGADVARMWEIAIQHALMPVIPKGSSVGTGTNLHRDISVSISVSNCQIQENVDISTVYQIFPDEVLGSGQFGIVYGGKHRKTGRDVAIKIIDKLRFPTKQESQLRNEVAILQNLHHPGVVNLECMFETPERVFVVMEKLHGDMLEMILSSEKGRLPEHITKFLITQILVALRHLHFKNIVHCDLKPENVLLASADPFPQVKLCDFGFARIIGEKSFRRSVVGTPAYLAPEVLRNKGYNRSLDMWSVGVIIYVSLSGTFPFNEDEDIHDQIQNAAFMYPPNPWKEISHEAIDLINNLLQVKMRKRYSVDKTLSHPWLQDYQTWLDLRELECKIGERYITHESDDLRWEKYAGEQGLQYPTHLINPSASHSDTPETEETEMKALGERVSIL
# [10] = molecular target: T3, Serine/threonine-protein kinase D1 (Homo sapiens); conditions: at 10 µM
# Chain of Insulin-like growth factor 1 receptor (Homo sapiens) (P08069 31-736 limits assumed): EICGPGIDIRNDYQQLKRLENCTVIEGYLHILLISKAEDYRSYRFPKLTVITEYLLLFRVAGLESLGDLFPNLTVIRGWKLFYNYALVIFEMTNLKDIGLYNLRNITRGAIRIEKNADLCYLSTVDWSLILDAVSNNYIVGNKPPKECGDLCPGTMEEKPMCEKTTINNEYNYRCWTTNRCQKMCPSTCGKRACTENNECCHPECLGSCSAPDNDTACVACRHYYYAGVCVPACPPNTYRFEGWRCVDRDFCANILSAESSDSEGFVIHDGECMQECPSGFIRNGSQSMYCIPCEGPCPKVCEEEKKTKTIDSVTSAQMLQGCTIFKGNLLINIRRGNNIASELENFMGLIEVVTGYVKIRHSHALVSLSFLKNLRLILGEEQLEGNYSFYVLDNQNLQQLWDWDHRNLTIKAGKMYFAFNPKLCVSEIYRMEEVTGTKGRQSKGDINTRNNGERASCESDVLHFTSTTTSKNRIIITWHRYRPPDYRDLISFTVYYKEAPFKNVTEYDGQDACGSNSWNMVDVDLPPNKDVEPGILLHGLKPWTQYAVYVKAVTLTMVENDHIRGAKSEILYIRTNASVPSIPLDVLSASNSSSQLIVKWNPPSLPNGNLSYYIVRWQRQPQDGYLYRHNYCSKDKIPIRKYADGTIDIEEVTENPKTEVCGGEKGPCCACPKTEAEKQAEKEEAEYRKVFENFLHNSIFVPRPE
# Chain of Insulin-like growth factor 1 receptor (Homo sapiens) (P08069 741-1367 limits assumed): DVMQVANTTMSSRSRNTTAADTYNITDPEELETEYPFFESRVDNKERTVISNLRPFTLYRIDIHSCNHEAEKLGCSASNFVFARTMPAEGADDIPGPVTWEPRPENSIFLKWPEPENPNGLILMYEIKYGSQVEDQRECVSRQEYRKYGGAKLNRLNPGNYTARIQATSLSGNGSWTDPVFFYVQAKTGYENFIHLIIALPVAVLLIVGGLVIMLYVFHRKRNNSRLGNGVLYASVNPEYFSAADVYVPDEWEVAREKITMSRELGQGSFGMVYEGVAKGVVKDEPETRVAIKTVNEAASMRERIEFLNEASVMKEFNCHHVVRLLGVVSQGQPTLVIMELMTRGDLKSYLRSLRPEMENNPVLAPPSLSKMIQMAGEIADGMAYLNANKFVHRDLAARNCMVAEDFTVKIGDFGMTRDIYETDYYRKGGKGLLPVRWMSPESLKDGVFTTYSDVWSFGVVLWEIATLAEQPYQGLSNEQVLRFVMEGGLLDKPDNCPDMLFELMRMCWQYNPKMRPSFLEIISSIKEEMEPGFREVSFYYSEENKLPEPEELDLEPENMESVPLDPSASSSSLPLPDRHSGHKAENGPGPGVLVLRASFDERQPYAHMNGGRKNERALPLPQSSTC
# Chain of Protein kinase C theta type (Homo sapiens) (Q04759 whole entry, looked up): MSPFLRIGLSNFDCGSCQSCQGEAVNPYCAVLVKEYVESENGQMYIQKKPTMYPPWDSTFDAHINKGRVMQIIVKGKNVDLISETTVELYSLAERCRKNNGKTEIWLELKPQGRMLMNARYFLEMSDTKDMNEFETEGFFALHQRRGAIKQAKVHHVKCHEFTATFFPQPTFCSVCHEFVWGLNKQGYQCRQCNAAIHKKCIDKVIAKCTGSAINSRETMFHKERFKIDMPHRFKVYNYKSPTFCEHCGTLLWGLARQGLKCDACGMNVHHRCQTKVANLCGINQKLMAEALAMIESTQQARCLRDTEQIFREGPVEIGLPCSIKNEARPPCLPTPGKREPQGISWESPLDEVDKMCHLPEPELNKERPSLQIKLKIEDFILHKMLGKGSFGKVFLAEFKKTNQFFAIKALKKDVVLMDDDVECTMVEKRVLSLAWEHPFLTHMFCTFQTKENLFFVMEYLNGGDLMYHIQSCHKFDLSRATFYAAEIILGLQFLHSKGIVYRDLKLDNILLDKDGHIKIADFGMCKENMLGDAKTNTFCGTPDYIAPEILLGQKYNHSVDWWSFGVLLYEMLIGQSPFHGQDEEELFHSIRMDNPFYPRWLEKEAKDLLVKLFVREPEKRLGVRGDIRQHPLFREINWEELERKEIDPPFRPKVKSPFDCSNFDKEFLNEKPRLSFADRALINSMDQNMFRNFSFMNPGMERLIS
# Chain of Protein kinase C eta type (Homo sapiens) (P24723 whole entry): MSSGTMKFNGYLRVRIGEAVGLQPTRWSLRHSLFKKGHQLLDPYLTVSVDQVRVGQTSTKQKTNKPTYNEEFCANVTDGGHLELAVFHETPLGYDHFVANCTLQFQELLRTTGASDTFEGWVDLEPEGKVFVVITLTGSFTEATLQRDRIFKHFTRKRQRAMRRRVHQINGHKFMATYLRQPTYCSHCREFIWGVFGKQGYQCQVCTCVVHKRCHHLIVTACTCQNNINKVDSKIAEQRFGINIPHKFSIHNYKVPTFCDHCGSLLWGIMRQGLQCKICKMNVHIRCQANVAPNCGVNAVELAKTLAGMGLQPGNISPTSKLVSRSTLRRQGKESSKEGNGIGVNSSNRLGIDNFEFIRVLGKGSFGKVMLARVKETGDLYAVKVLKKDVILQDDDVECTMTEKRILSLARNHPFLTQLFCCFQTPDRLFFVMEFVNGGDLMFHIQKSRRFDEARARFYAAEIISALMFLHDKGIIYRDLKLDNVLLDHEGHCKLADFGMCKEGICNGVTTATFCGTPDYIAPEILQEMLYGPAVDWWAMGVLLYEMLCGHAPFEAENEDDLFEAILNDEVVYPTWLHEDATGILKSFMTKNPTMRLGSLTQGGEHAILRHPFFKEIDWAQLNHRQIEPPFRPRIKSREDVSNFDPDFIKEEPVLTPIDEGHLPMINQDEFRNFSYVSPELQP
Compound,residual activity [1],residual activity [2],residual activity [3],residual activity [4],residual activity [5],residual activity [6],residual activity [7],residual activity [8],residual activity [9],residual activity [10]
O=[N+]([O-])/C=C/c1ccc2c(c1)OCO2,121%,114%,100%,72%,95%,93%,93% (inactive),76%,91%,88%
CC(C)(C)c1cc(C=C(C#N)C#N)cc(Br)c1O,101%,101%,,,103%,75%,107% (inactive),,98%,117%
O=C1c2ccccc2-c2nc3nnnn3nc21,83%,108%,117%,83%,,,,,104%,106%
C[S+]([O-])c1ccc(-c2nc(-c3ccc(F)cc3)c(-c3ccncc3)[nH]2)cc1 (stereo unspecified),117%,111%,79%,77%,105%,104%,105% (inactive),101%,123%,66%
COc1ccc2c(c[n+](C)c3c4cc5c(cc4ccc23)OCO5)c1OC,131%,75%,,,90%,66%,98% (inactive),81%,110%,61%
COC(=O)[C@@]1(O)C[C@H]2O[C@]1(C)n1c3ccccc3c3c4c(c5c6ccccc6n2c5c31)C(=O)NC4,14%,8%,36%,7%,10%,5%,107% (inactive),69%,1%,0%
N/C(=N\[N+](=O)[O-])N/N=C\c1ccc(-c2cccc([N+](=O)[O-])c2)o1,76%,98%,84%,83%,,,,,,
O=c1[nH]c2ccccc2n1C1CCN(Cc2ccc(-c3nc4cc5[nH]cnc5cc4nc3-c3ccccc3)cc2)CC1,39%,97%,120%,83%,104%,109%,87% (inactive),90%,96%,97%
COc1cc(OC)c(/C=C2\C(=O)Nc3ccccc32)c(OC)c1,133%,,94%,94%,85%,90%,,,84%,90%
O=C1NC(=O)c2c1c1c3ccccc3n3c1c1c2c2ccccc2n1C1CCC3O1,,,89%,81%,7%,13%,,,87%,49%
O=C1Nc2ccc3ncsc3c2/C1=C/c1c[nH]cn1,68%,53%,23%,5%,49%,10%,85% (inactive),73%,5%,4%
c1cc(-c2cnn3cc(-c4ccc(OCCN5CCCCC5)cc4)cnc23)ccn1,143%,,106%,,,,,86%,,54%
CC(C)[C@H](CO)Nc1nc(Nc2cccc(Cl)c2)c2ncn(C(C)C)c2n1,136%,117%,100%,90%,70%,26%,,,81%,86%
CCc1nc(-c2ccc(OC)cc2)[nH]c1-c1ccncc1,128%,104%,105%,73%,108%,105%,107% (inactive),105%,,
CCn1cnc2c(Nc3cccc(Cl)c3)nc(N[C@@H]3CCCC[C@@H]3N)nc21,123%,,93%,80%,71%,23%,,,97%,61%
COc1ccc2c(c1)/C(=C/c1cnc[nH]1)C(=O)N2,128%,,,,,,,,,
COc1cc2ncnc(Nc3ccc(OCc4ccccc4)cc3)c2cc1OC,129%,108%,109%,97%,124%,114%,95% (inactive),68%,93%,113%

# From ChEMBL document CHEMBL2218924, “A broad activity screen in support of a chemogenomic map for kinase signalling research and drug discovery” (Biochem J, 2013)
